Source: PubChem BioAssay (NCI)
Several values for one entry are separate records, joined by “and”; a condition that tells them apart may be missing. Equal values may be shown once. Compounds without any hit were thinned out: in the full panel of roughly 83,000, 20% have a hit.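 Plates (96-well) were seeded with cells, treated with compound at one concentration, and incubated for 48 hours before percent growth was determined.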 A number with no mark means an inactive call. Activity calls are given as the source filed them. How the source made its calls: active means growth percent below 10; inactive means the rest.

tested on: HL-60(TB) leukemia; assay: NCI-60 one-dose screen, 48 h (100 = growth as untreated, 0 = no growth, -100 = all killed); settings: 10 µM unless noted

Row | Structure (SMILES) | growth
1 | O=C(/C=C/c1ccc(F)cc1)c1ccc(Nc2nc(NCCO)nc(Nc3ccc(Cl)cc3)n2)cc1 | 98.6%
2 | Clc1ccc(C2=NN(c3ccccc3)[C@H](c3cn(-c4ccccc4)nc3-c3ccccc3)C2)cc1 | 116%
3 | C=C(C)[C@@H]1CC[C@]2(C(=O)N=C=S)CC[C@]3(C)[C@H](CC[C@@H]4[C@@]5(C)CCC(=O)C(C)(C)[C@@H]5CC[C@]43C)[C@@H]12 | -2.27% (active)
4 | C=C(C)[C@@H]1CC[C@]2(C=O)CC[C@]3(C)[C@H](CC[C@@H]4[C@@]5(C)CCCNC(C)(C)[C@@H]5CC[C@]43C)[C@@H]12 | 7.59% (active)
5 | CN1CCN(CCCOc2cccc3nc(Nc4ccc(Cl)c(C(F)(F)F)c4)ccc23)CC1 | 82.3%
6 | Cn1ccc2c(c1=O)C(=O)c1nccc3c1c-2nc1ccccc13 | -67.4% (active)
7 | CCCCCCCCCCCCCCCCSC(=NCC)NCC | -59.1% (active)
8 | O=[N+]([O-])c1ccc(Oc2cccnc2)c([N+](=O)[O-])c1 | -10.1% (active)
9 | COC(=O)C1=C(C(=O)ONCCN(C)C)C2C=CC1(C(Cc1ccccc1)Nc1ccc(F)cc1)O2 (centres undefined) | 35.8%
10 | O=CC(O)C(O)C(O)CO (centres undefined) | 130% and 91.5%
11 | CCN1CC(=O)N(/N=C2\C(=O)Nc3ccccc32)C1=S | 82.7%
12 | CCOC(=O)C1=C(C)NC(C)=C(C(=O)OCC)C1 | 110% and 102%
13 | COc1cc(OC)cc(-c2cncn2-c2ccc(-c3nc4cc(OC)cc(OC)c4s3)cc2)c1 | 41%
14 | Cc1sc(N=Nc2ccc(N(C)C)cc2)[n+]([O-])c1C | 92.7%
15 | O=C1CNC(c2ccccc2)C(c2ccccc2)N1 (centres undefined) | 106%
16 | O=C(Nc1cccc(Cl)c1)OCC(COC(=O)Nc1cccc(Cl)c1)(COC(=O)Nc1cccc(Cl)c1)[N+](=O)[O-] | 45%
17 | Cc1nc(N)sc1-c1ccnc(Nc2ccc(N3CCOCC3)cc2)n1 | 43.9%
18 | O=C(Nn1c2c(sc1=Nc1ccccc1)C(=O)c1ccccc1C2=O)c1cc2ccc1CCc1ccc(cc1)CC2 | 91.6%
19 | Cc1ccc(C)c2c1C(=O)OC2=O | 29.7%
20 | CCc1cccc(CC)c1NC(=O)c1sc2nc3c(cc2c1N)CCCC3 | 41%

Row | Structure (SMILES) | growth
21 | C=Cc1cc[n+](CCCCCCCCCCCC)cc1 | 80%
22 | O=c1c2cc(F)ccc2sc2c(Nc3cccnc3)nc3ccccc3c12 | 88.5%
23 | Cc1ccc(C(=O)c2ccc(C)cc2)cc1 | 92.5% and 98.6%
24 | C[C@H](C(=O)N[C@@H](Cc1ccc(-c2ccccc2)cc1)C(=O)NC1CC(C)(C)N(C)C(C)(C)C1)c1ccc(-c2ccccc2)c(F)c1 | -61.2% (active)
25 | Cc1cc(N(CCCNc2ccnc3cc(Cl)ccc23)Cc2ccco2)nc(N2CCOCC2)n1 | 45.5%
26 | COc1ccc(-c2nc(SCC(C)C)nc(N/N=C\c3ccc(F)cc3)c2C#N)cc1 | 83.4%
27 | O=C1c2ccccc2C(c2ccccc2)C1c1ccccc1 (centres undefined) | 76.4%
28 | Cn1cc(-c2ccc3nc(-c4ccc(CC(=O)ONc5cc(C(C)(C)C)on5)cc4)cnc3c2)cn1 | 29%
29 | CCOC(=O)c1cc2c(n1Cc1ccccc1)-c1oncc1CCC2 | 33.9%
30 | CC1(C)OC(=O)CC1=O | 91.5%
31 | O=c1c(CNc2ccc(S(=O)(=O)Nc3nccs3)cc2)coc2ccccc12 | 89.6%
32 | CN([O-])c1nc(N(C)[O-])nc(N2CCOCC2)n1.CN([O-])c1nc(N(C)[OH2+])nc(N2CCOCC2)n1.[Fe+3] | 93.8% [100 µM]
33 | CS(=O)(=O)c1cccc(-c2c(-c3cccc(OS(N)(=O)=O)c3)nc3sccn23)c1 | 102%
34 | COc1ccc2c(Nc3ccc(NS(C)(=O)=O)cc3)c3ccccc3nc2c1 | -8.29% (active)
35 | COc1cc2cc(Oc3ccc(NC(=O)Nc4ccc(Cl)c(Cl)c4)cc3)c(C)nc2cc1OCCN1CCOCC1 | 97.9%
36 | CCOC(=O)C(C#N)=C1CCN(C)CC1 | 113%
37 | N/C(=N\N=C\c1cc2ccccc2s1)N/N=C/c1cc2ccccc2s1 | 94.4%
38 | CN1CCN(Cc2ccc(NC(=O)c3cncc(C#Cc4cnccc4C(F)(F)F)c3)cc2C(F)(F)F)CC1 | 38.4%
39 | OCCN1CCN(CC/C=C2\c3ccccc3Sc3ccc(Cl)cc32)CC1 | 14.2% and 19.5%
